Measurements from PubChem BioAssay (NCI).
Where “and” joins values, the source holds several entries; their conditions need not be identical. Identical values can stand only once. Compounds without any hit were thinned out: in the full panel of roughly 79,000, 15% have a hit. Calls of active or inactive are those of the source. No stated cut-off is given here; in the data, active means growth inhibition above about 70%; inactive means the rest.

Tests used:
[1] = NCI Yeast Anticancer Drug Screen. Data for the rad50 strain (AID 155);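 further: 0% = growth of vehicle-only cultures of the same strain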; settings: S. cerevisiae rad50 strain growth inhibition, stronger effect = higher value; at 50.0 µM unless noted
In short: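 Genetically altered yeast (DNA repair pathway); compound treatment; growth inhibition vs vehicle ctrl.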

[2] = NCI Yeast Anticancer Drug Screen. Data for the mec2-1 strain (AID 157); settings: S. cerevisiae mec2-1 strain, stronger effect = higher value; at 50.0 µM unless noted
In short: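 Cells of the genetically defined mec2-1 yeast strain are incubated with test compound. Inhibition of growth is calculated against vehicle-treated controls.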

[3] = NCI Yeast Anticancer Drug Screen. Data for the sgs1 mgt1 strain (AID 161);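 further: 0% = growth of cultures given vehicle only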; settings: S. cerevisiae sgs1 mgt1 strain, stronger effect = higher value; at 50.0 µM unless noted
In short: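 Genetically altered yeast, compound exposure, growth inhibition relative to vehicle.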

[4] = NCI Yeast Anticancer Drug Screen. Data for the cln2 rad14 strain (AID 165);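 further: 0% = growth equal to vehicle treated cultures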; settings: S. cerevisiae cln2 rad14 strain, stronger effect = higher value; at 50.0 µM unless noted
In short: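 The screen exposed genetically defined yeast (cln2 rad14) to test compounds and scored growth inhibition relative to vehicle-treated controls.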

[5] = NCI Yeast Anticancer Drug Screen. Data for the bub3 strain (AID 167); settings: S. cerevisiae bub3 mutant strain, stronger effect = higher value; at 50.0 µM unless noted
In short: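 Yeast carrying a defined mutation is treated with each compound, and growth is compared with that of vehicle-exposed cells to give inhibition.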

[6] = NCI Yeast Anticancer Drug Screen. Data for the mlh1 rad18 strain (AID 175); settings: S. cerevisiae mlh1 rad18 strain growth inhibition, stronger effect = higher value; at 50.0 µM unless noted
In short: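 Compound-treated yeast growth, normalised to vehicle controls. Strain bears defined DNA repair mutations.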

Measured: growth inhibition

OC1(c2nccc3ccccc23)CCN(CCc2ccccc2)CC1
inactive: [1] 46.5% | [2] 33.4% | [3] 55.8% | [4] 40.5% | [5] 17.9% | [6] 34.8%

CCCCOC(=O)CC(O)C(=O)OCCCC (stereo not drawn)
inactive: [1] 39.1% | [2] -4.45% | [3] -17.5% | [4] -61.2% | [5] -29.9% | [6] -11%

Cc1nc2cnc(=Nc3ccccc3)nc-2n(-c2ccccc2)c1C
inactive: [1] -1.15% | [2] -1.55% | [3] -0.65% | [4] 56.9% | [5] 5.15% | [6] -7.9%

O=c1c2ccccc2c(=O)c2c1c1c(=O)c3ccccc3c(=O)c1c1c(=O)c3ccccc3c(=O)c21
inactive: [1] 22.2% | [2] 9.65% | [3] 30.2% | [4] 29.6% | [5] 0.5% | [6] 22.4%

O=C1c2ccccc2NC(O)c2cccn21 (stereo not drawn)
inactive: [1] 0.3% | [2] 0.2% | [3] -3.75% | [4] -25.9% | [5] 11.4% | [6] -5.45%

CCOC(=O)c1[nH]c(=O)[nH]c(=O)c1[N+](=O)[O-]
inactive: [1] 0.4% | [2] -3.75% | [3] 7.15% | [4] 3.4% | [5] -11.9% | [6] -2.3%

NC(=O)C1(N2CCCC2)CCN(Cc2ccccc2)CC1
inactive: [1] -9.2% | [2] -18.9% | [3] -17.6% | [4] -1.6% | [5] -10.6% | [6] -15.8%

Cc1cc(Cl)cc2c1OC(C)OC2=O (stereo not drawn)
inactive: [1] -7.85% | [2] 0.2% | [3] -17.6% | [4] -5.6% | [5] 11.6% | [6] 28.6%

O=[N+]([O-])c1nccn1CC1OC(n2ccnc2[N+](=O)[O-])C(O)C(O)C1O (stereo not drawn)
inactive: [1] 0.3% | [2] 2.6% | [3] -2.95% | [4] 5.9% | [5] 25.3% | [6] 6.25%

Cn1c2ccccc2c(=O)c2[nH]c3ccccc3c21
active: [1] 77.1% | [2] 78.5% | [3] 84.2% | [5] 83.3% | [6] 76.8%
inactive: [4] 63.5%

CCC(C)(C)NC(N)=O
inactive: [1] 13.1% | [2] 22.6% | [3] 8.55% | [4] -34.2% | [5] 8.55% | [6] 23.7%

O=C1/C(=C/c2cccc(Cl)c2)CCCc2ccccc21
inactive: [1] 21.9% | [2] 13.8% | [3] 33.2% | [4] 11.3% | [5] 62.5% | [6] 44.4%

CC(=O)c1ccc(NC(=O)C(=O)C(C(=O)c2ccc(Cl)c(Cl)c2)C2OC(=O)c3ccccc32)cc1 (stereo not drawn)
inactive: [1] 44.6% | [2] 38.8% | [3] 13.7% | [4] 54.1% | [5] 60.3% | [6] 49.3%

O=c1oc(=O)c2cc3c(=O)oc(=O)c3cc12
inactive: [1] -21.4% | [2] 11.1% | [3] -6.75% | [4] -28% | [5] 7.1% | [6] -5.6%

Cc1ccc(S(=O)(=O)Nc2ccc([N+](=O)[O-])cc2-c2ccccc2)cc1
inactive: [1] -0.25% | [2] -9.2% | [3] 0.2% | [4] -1.15% | [5] 5.15% | [6] 4.2%

CC1=N/C(=C\c2cccc([N+](=O)[O-])c2)C(=O)O1
inactive: [1] -6.9% | [2] -30.8% | [3] 5.1% | [4] 3.35% | [5] -10.7% | [6] 13.5%

C(=C1CCCCC1)c1ccccn1
inactive: [1] -9.2% | [2] 24.9% | [3] -10.7% | [4] -23.3% | [5] -18.8% | [6] -24.9%

CC1CC(C)OC(C(Br)CBr)O1 (stereo not drawn)
inactive: [1] 5.05% | [2] -10.9% | [3] -4.8% | [4] 15% | [5] -13.9% | [6] 12.1%

CC(C)N=C(N)N=C(N)N
inactive: [1] 30.9% | [2] 13.5% | [3] 3.85% | [4] 3.9% | [5] 30.2% | [6] -3.2%

CN(C)c1ccc(/C=C(\C#N)c2ccc(F)cc2)cc1
inactive: [1] -2.65% | [2] -1.8% | [3] 3.05% | [4] -26.6% | [5] -6.75% | [6] -17.8%

CC(=O)c1ccc(N=CC2CCCCC2=O)cc1 (stereo not drawn)
inactive: [1] -8.35% | [2] 2.7% | [3] 17.1% | [4] -30.1% | [5] -2.9% | [6] -13.9%

CC(O)CNC(=O)C(C)(C)O (stereo not drawn)
inactive: [1] 36% | [2] 13.6% | [3] 20.7% | [4] 9.65% | [5] 21.8% | [6] 18.9%

CCOC(C)C(Nc1ccc(C(=O)O)cc1)C(=O)Nc1ccc(C(=O)O)cc1 (stereo not drawn)
inactive: [1] 9.8% | [2] 2% | [3] 4.5% | [4] -29.4% | [5] -5.6% | [6] -10.7%

Cc1ccc(Nc2nc(-c3ccc(-c4ccc([N+](=O)[O-])cc4)o3)cs2)cc1
inactive: [1] 20.5% | [2] 19.5% | [3] 31.8% | [4] 31.5% | [5] 28.7% | [6] 44%

CC1=CP(=O)(c2ccccc2)CC1 (stereo not drawn) (tested in a mixture with another compound)
inactive: [1] -12.2% | [2] -9.2% | [3] 6.2% | [4] -9.85% | [5] -10.4% | [6] 1.2%

O=C1NC(N/N=C\C(O)C(O)C(O)CO)=N/C1=C/c1ccccc1 (stereo not drawn)
inactive: [1] 16.4% and 33.9% | [2] 18.7% and 29.6% | [3] 3.75% and 32.5% | [4] 16.8% and 16.1% | [5] 12.2% and 32.3% | [6] -9.35% and -5.7%

O=C(NSN1CCOCC1)c1ccccc1
inactive: [1] 38.8% | [2] 25.8% | [3] 30% | [4] -45.6% | [5] 2.5% | [6] 38%

CCOC(=O)c1cnc(NN)[nH]c1=O
inactive: [1] -5.3% | [2] -4.9% | [3] -10.6% | [4] -46.4% | [5] -13.8% | [6] -4.65%

CC(CO)Cc1ccccc1 (stereo not drawn)
inactive: [1] -1.85% | [2] -12.8% | [3] -11.2% | [4] 7.45% | [5] -3.7% | [6] -9.7%

O=c1cc2ccc(Cl)cc2n[nH]1
inactive: [1] 8.1% | [2] 2.7% | [3] 2.05% | [4] -33.4% | [5] -14.3% | [6] 4.5%

CC(=O)OCC1COC(c2ccc(C)cc2)O1 (stereo not drawn)
inactive: [1] 12.9% | [2] -2.1% | [3] -13.8% | [4] -2.5% | [5] -4.45% | [6] -11.8%

Cc1ccc(S(=O)(=O)NC(CCC(=O)N2CCOCC2)C(=O)O)cc1 (stereo not drawn)
inactive: [1] -18.1% | [2] -4% | [3] 7.15% | [4] -57.9% | [5] 24.8% | [6] 8.6%

CCOC(=O)C(C)N1C(=O)c2ccccc2C1=O (stereo not drawn)
inactive: [1] 6.4% | [2] -20.4% | [3] -22% | [4] 13.3% | [5] 21.4% | [6] 0.55%

COc1cc(O)c(C(=O)/C=C/c2ccccc2)c(OC)c1
inactive: [1] 1.05% | [2] -12.1% | [3] 27.1% | [4] 15.6% | [5] 15.1% | [6] -21.4%

O=C(CCC(=O)Nc1ccccc1C(F)(F)F)N/N=C1\C(=N\NC(=O)CCC(=O)Nc2ccccc2C(F)(F)F)C(c2ccc3c(c2)OCO3)Oc2ccccc21 (stereo not drawn)
inactive: [1] 19.4% | [2] 3.4% | [3] 1.15% | [4] -11% | [5] -5.05% | [6] 4.55%

CON(C)C(=O)CNC(=O)OCC1c2ccccc2-c2ccccc21
inactive: [1] 8% | [2] -6.05% | [3] 5.35% | [4] 2.15% | [5] -5% | [6] -29.3%

COc1cc(CC(=O)C(=O)O)ccc1O
inactive: [1] 0.85% | [2] -2.95% | [3] 4.35% | [4] -14.7% | [5] 2.2% | [6] -1.95%

CC1(C)Oc2ccccc2OC1O (stereo not drawn)
inactive: [1] 1.5% | [2] 0.85% | [3] -1.75% | [4] -14.7% | [5] -10.2% | [6] 3%

CCCCC(OC(=O)c1ccccc1)c1cc(OC(=O)c2ccccc2)c2c(c1OC(=O)c1ccccc1)CC(C)=C(C)C2 (stereo not drawn)
active: [1] 84% | [3] 99%
inactive: [2] 49.6% | [4] 53.4% | [5] 48.2% | [6] 56.2%

C(=Nc1cccnc1)c1ccc(C=Nc2cccnc2)cc1
inactive: [1] 21.9% | [2] 37.5% | [3] 30.3% | [4] 25.1% | [5] 33.8% | [6] 33%

CCOc1ccccc1/C=C1\N=C(c2ccc([N+](=O)[O-])cc2)OC1=O
inactive: [1] 22.5% | [2] 21.2% | [3] 38.7% | [4] 25.5% | [5] 30.1% | [6] 31%

Nc1ncc2c(n1)-c1ccccc1OC2
inactive: [1] -29.5% | [2] 2.8% | [3] -12.4% | [4] -1.4% | [5] -20.9% | [6] -10.4%

C1=C(Nc2ccccc2)C(=Nc2ccccc2)C=C(Nc2ccccc2)C1=Nc1ccccc1
inactive: [1] -17.2% | [2] -4.25% | [3] -3.1% | [4] 7.1% | [5] 1.65% | [6] 5.4%
